Results as given in the supplement of paper PMC10849652.
The full data set covers some 7,900 targets. This sample favours those with a hit. About 0.6% of all pairs of compound and target were hits.

Tests used:
Assay in all cases: log2 fold change, soluble protein after heating vs DMSO (PISA); higher = thermal stabilisation; K562 cells, 10 uM, 30 min; active = over 0.2 and 3.5 SD of the protein, either way, in both replicates (recomputed)
[1] = compound: NC(=O)Nc1cc(-c2cccc(F)c2)sc1C(=O)N[C@H]1CCCNC1
Summary of the method: (§1)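 For each measurement, 10 μM compound was applied for 30 min to K562 cells at 2×10^6 cells/mL. Aliquots were heated for 3 min across 48°C-58°C, pooled, and extracted in PBS with 0.5% NP-40 at 4°C; the supernatant after 21,000xg for 90 min was soluble protein. This was quantified by TMTpro 16plex LC-MS/MS with channel sums equalised, and thermal stability was reported relative to control samples from duplicates, on a log2 fold-change scale.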

[2] = compound: NC(=O)c1cnc(N[C@@H]2CCCC[C@@H]2N)nc1Nc1cccc(-n2nccn2)c1
Summary of the method: as §1

[3] = compound: NC1(c2ccc(-c3nc4ccn5c(=O)[nH]nc5c4cc3-c3ccccc3)cc2)CCC1
Summary of the method: as §1

[4] = compound: NCC(=O)Nc1ccc(-n2nc(C(F)(F)F)cc2-c2ccc3c(ccc4ccccc43)c2)cc1
Summary of the method: as §1

[5] = compound: Nc1ccccc1NC(=O)c1ccc(CNC(=O)OCc2cccnc2)cc1 [entinostat]
Summary of the method: as §1

[6] = compound: O=C(CCCCCCC(=O)Nc1ccccc1)NO [vorinostat]
Summary of the method: as §1

[7] = compound: O=C(CCCCCCNC(=O)c1cnc(N(c2ccccc2)c2ccccc2Cl)nc1)NO [citarinostat]
Summary of the method: as §1

[8] = compound: O=C(O)c1ccc2c(c1)nc(Nc1cccc(Cl)c1)c1ccncc12 [silmitasertib]
Summary of the method: as §1

[9] = compound: O=C1NC(=O)C(c2cnc3ccccn23)=C1c1cn2c3c(cc(F)cc13)CN(C(=O)N1CCCCC1)CC2
Summary of the method: as §1

[10] = compound: c1cc(OCCN2CCCCC2)cc(-c2n[nH]c3ccc(-c4nnc[nH]4)cc23)c1
Summary of the method: as §1

[11] = compound: c1cn2cc(-c3ccc4cn[nH]c4c3)nc(Nc3ccc(N4CCOCC4)cc3)c2n1 [entospletinib]
Summary of the method: as §1

Measured: log2 fold change

LNPK (UniProt Q9C0E8)
Sequence of UniProt Q9C0E8 (Q9C0E8 whole entry, looked up): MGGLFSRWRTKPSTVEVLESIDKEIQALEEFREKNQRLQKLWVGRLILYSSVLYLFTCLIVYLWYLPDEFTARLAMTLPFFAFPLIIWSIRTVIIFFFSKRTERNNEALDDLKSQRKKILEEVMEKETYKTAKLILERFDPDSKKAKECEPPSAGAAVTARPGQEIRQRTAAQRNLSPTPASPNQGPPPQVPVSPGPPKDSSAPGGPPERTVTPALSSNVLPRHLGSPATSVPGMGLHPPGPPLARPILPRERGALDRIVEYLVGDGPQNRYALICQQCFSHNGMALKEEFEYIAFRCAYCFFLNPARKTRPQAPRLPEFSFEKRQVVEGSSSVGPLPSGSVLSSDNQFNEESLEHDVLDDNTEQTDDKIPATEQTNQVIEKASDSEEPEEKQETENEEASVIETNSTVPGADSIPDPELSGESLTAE
inactive: [1] 0.011 | [2] 0.01 | [3] 0.009 | [4] 0.014 | [5] -0.013 | [6] -0.006 | [7] 0.002 | [8] 0.072 | [9] -0.051 | [10] -0.006 | [11] 0.01

INTS7 (UniProt Q9NVH2)
Sequence of UniProt Q9NVH2 (Q9NVH2 whole entry, looked up): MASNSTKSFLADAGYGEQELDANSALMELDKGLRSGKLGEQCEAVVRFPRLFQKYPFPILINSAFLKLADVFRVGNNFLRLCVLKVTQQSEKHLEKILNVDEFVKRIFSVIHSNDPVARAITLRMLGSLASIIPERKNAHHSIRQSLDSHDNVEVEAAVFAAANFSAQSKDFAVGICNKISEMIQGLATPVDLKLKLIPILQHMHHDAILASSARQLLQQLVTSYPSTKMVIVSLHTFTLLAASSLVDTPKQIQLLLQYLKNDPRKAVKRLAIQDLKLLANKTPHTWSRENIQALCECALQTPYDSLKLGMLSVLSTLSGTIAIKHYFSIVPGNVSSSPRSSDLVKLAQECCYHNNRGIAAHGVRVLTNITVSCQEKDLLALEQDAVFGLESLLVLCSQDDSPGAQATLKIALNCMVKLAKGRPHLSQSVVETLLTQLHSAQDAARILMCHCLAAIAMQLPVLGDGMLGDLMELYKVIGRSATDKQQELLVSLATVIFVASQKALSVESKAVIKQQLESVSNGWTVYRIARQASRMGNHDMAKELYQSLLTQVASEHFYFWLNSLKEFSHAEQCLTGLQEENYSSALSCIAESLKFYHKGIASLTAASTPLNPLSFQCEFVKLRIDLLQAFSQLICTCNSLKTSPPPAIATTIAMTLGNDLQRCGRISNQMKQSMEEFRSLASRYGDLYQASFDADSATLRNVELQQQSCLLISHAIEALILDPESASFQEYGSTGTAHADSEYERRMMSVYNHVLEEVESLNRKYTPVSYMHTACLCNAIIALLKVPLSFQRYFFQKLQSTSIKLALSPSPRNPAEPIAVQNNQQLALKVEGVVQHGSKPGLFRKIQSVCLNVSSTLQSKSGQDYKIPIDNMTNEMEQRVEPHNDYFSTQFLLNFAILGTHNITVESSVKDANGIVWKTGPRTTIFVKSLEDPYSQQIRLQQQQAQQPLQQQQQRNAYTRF
inactive: [1] -0.076 | [2] 0.037 | [3] 0.001 | [4] -0.045 | [5] -0.095 | [6] 0.049 | [7] -0.007 | [8] 0.055 | [9] 0.092 | [10] 0.01 | [11] -0.005

MIA2 (UniProt Q96PC5)
inactive: [1] 0.03 | [2] -0.03 | [3] 0.06 | [4] -0.032 | [5] -0.009 | [6] 0.009 | [7] 0.059 | [8] 0.083 | [9] -0.045 | [10] -0.058 | [11] -0.012

MCL1 (UniProt Q07820)
inactive: [1] -0.074 | [2] -0.33 | [3] -0.093 | [4] -0.039 | [5] 0.072 | [6] 0.011 | [7] -0.079 | [8] 0.034 | [9] -0.112 | [10] 0.142 | [11] 0.081

INPP1 (UniProt P49441)
inactive: [1] -0.11 | [2] -0.035 | [3] -0.108 | [4] -0.036 | [5] -0.089 | [6] -0.066 | [7] 0.024 | [8] -0.042 | [9] 0.023 | [10] -0.039 | [11] 0.017

LARP4 isoform 4 (UniProt Q71RC2)
inactive: [1] -0.034 | [2] -0.094 | [3] 0.084 | [4] 0.048 | [5] 0.037 | [6] 0.133 | [7] -0.004 | [8] 0.043 | [9] 0.009 | [10] -0.116 | [11] 0.095

ILK (UniProt Q13418)
inactive: [1] -0.236 | [2] -0.125 | [3] -0.07 | [4] -0.095 | [5] -0.149 | [6] 0.083 | [7] -0.006 | [8] -0.003 | [9] -0.036 | [10] -0.048 | [11] 0.074

IK (UniProt Q13123)
inactive: [1] -0.016 | [2] 0.119 | [3] 0.06 | [4] -0.08 | [5] 0.008 | [6] 0.026 | [7] -0.235 | [8] 0.132 | [9] 0.017 | [10] -0.078 | [11] 0.015

KRAS isoform 2 (UniProt P01116)
inactive: [1] -0.07 | [2] 0.039 | [3] 0.091 | [4] 0.061 | [5] -0.015 | [6] -0.032 | [7] -0.018 | [8] 0.001 | [9] -0.019 | [10] -0.032 | [11] -0.053

LENG8 (UniProt Q96PV6)
Sequence of UniProt Q96PV6 (Q96PV6 whole entry, looked up): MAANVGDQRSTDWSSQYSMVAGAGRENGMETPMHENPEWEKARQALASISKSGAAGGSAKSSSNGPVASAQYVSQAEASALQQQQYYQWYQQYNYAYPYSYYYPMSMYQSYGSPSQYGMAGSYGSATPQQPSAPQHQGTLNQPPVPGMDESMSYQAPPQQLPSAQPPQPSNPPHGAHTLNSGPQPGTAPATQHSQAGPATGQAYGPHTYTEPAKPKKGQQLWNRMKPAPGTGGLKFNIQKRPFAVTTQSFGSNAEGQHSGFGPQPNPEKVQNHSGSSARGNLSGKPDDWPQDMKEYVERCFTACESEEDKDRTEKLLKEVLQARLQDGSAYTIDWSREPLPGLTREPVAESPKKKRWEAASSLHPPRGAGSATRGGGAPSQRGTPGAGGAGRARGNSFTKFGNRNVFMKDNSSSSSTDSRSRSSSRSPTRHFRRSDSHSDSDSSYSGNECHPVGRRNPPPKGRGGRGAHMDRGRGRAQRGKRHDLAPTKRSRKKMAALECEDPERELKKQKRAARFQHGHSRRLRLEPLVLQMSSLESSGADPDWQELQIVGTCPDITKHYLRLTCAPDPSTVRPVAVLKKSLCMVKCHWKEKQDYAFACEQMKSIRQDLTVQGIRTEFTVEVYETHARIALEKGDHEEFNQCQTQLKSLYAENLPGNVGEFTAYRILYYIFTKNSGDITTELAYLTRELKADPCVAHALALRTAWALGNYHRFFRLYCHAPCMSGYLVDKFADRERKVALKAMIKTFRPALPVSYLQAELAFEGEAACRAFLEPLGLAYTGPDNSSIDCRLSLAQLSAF
inactive: [1] -0.012 | [2] -0.075 | [3] 0.042 | [4] -0.198 | [5] 0.085 | [6] 0.298 | [7] 0 | [8] 0.09 | [9] -0.144 | [10] -0.091 | [11] 0.131

MDC1 (UniProt Q14676)
inactive: [1] 0.115 | [2] -0.075 | [3] -0.054 | [4] 0.153 | [5] 0.001 | [6] -0.164 | [7] 0.062 | [8] -0.116 | [9] -0.026 | [10] -0.086 | [11] -0.054

KMT2C isoform 3 (UniProt Q8NEZ4)
active: [3] -0.756
inactive: [1] -0.021 | [2] 0.046 | [4] -0.006 | [5] -0.03 | [6] 0.19 | [7] 0.104 | [8] -0.052 | [9] -0.094 | [10] -0.076 | [11] 0.052

KCT2 (UniProt Q8NC54)
active: [3] -0.378
inactive: [1] 0.047 | [2] -0.029 | [4] 0.013 | [5] -0.054 | [6] 0.022 | [7] 0.05 | [8] 0.035 | [9] 0.047 | [10] -0.02 | [11] 0.022

LUC7L (UniProt Q9NQ29)
Sequence of UniProt Q9NQ29 (Q9NQ29 whole entry, looked up): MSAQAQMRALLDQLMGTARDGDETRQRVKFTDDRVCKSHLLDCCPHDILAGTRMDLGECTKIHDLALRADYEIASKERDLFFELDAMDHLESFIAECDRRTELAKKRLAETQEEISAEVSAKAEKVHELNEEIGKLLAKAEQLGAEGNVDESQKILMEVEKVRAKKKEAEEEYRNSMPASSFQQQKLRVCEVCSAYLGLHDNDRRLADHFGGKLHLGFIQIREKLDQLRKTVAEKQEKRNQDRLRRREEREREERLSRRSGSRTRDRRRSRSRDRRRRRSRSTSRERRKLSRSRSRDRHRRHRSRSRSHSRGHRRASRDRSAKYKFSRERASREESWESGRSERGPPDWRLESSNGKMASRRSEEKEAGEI
inactive: [1] -0.061 | [2] 0.011 | [3] 0.17 | [4] -0.043 | [5] -0.01 | [6] -0.058 | [7] -0.052 | [8] -0.006 | [9] 0.133 | [10] -0.095 | [11] 0.083

MIEF1 (UniProt Q9NQG6)
inactive: [1] -0.001 | [2] -0.14 | [3] -0.215 | [4] -0.034 | [5] 0.056 | [6] 0.019 | [7] 0.073 | [8] 0.006 | [9] 0.031 | [10] -0.01 | [11] 0.032

KEAP1 (UniProt Q14145)
inactive: [1] 0.007 | [2] -0.027 | [3] -0.076 | [4] -0.034 | [5] 0.051 | [6] 0.156 | [7] -0.005 | [8] 0.122 | [9] 0.143 | [10] -0.055 | [11] 0.101

LNPEP (UniProt Q9UIQ6)
Sequence of UniProt Q9UIQ6 (Q9UIQ6 whole entry, looked up): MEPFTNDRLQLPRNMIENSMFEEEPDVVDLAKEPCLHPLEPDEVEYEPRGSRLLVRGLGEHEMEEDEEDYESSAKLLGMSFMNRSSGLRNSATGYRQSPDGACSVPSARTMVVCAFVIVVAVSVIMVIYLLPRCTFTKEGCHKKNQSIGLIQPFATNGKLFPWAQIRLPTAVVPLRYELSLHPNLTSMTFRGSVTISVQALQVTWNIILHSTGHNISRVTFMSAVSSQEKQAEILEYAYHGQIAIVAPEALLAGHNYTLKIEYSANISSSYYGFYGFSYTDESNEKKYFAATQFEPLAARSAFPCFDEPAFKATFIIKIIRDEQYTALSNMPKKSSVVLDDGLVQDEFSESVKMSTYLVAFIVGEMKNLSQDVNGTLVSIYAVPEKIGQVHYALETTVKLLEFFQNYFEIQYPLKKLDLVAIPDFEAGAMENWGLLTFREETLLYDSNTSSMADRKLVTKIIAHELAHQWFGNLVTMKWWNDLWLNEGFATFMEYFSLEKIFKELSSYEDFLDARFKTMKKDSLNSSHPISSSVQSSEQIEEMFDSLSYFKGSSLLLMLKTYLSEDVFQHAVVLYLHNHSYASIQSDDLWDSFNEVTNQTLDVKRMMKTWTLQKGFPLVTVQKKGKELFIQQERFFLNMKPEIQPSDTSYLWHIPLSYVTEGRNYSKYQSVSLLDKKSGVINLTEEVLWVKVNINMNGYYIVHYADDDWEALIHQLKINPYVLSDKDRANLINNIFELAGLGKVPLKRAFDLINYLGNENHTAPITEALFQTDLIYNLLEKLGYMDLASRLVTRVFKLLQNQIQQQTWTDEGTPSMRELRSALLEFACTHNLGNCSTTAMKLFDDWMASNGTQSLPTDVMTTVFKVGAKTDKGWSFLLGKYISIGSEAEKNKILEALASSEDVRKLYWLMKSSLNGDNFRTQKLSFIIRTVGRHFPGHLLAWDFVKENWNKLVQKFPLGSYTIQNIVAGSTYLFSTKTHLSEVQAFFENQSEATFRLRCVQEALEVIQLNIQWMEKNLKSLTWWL
inactive: [1] 0.037 | [2] 0.011 | [3] -0.037 | [4] 0.019 | [5] -0.028 | [6] -0.007 | [7] 0.056 | [8] 0.002 | [9] 0.004 | [10] -0.022 | [11] 0.013

IWS1 (UniProt Q96ST2)
inactive: [1] -0.049 | [2] 0.034 | [3] -0.028 | [4] -0.171 | [5] 0.012 | [6] -0.008 | [7] -0.059 | [8] 0.054 | [9] -0.032 | [10] 0 | [11] 0.159

MICU2 (UniProt Q8IYU8)
Sequence of UniProt Q8IYU8 (Q8IYU8 whole entry, looked up): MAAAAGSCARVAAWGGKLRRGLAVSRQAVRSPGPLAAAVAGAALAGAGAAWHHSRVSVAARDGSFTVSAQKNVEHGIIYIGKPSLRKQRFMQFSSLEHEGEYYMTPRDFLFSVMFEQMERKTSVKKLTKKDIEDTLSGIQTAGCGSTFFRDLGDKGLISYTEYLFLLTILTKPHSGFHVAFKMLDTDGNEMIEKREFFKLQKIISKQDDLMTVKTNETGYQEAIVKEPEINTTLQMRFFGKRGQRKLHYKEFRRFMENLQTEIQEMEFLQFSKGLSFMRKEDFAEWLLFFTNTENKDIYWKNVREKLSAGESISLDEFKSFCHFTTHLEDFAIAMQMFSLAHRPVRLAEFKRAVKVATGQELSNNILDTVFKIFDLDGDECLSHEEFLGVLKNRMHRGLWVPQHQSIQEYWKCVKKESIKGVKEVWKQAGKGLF
inactive: [1] -0.095 | [2] -0.075 | [3] -0.121 | [4] -0.006 | [5] -0.014 | [6] 0.073 | [7] 0.042 | [8] 0.076 | [9] 0.04 | [10] -0.141 | [11] 0.019

MEAK7 (UniProt Q6P9B6)
Sequence of UniProt Q6P9B6 (Q6P9B6 whole entry, looked up): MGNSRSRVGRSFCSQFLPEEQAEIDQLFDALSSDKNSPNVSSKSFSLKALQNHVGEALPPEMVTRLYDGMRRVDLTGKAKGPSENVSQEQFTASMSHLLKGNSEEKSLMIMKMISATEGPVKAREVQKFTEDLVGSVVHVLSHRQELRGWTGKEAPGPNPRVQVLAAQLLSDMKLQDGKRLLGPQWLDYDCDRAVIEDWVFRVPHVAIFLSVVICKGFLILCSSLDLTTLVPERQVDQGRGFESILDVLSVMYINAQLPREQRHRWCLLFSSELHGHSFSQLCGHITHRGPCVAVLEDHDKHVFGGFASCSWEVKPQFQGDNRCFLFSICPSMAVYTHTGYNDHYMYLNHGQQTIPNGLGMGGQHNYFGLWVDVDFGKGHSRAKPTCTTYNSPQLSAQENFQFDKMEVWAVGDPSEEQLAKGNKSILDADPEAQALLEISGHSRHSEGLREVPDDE
inactive: [1] -0.011 | [2] -0.117 | [3] -0.122 | [4] -0.025 | [5] 0.027 | [6] 0.069 | [7] 0.053 | [8] -0.028 | [9] -0.021 | [10] 0.016 | [11] -0.06

MAP3K4 isoform 2 (UniProt Q9Y6R4)
inactive: [1] 0.036 | [2] -0.025 | [3] -0.104 | [4] -0.025 | [5] -0.027 | [6] -0.019 | [7] 0.006 | [8] 0 | [9] -0.029 | [10] -0.075 | [11] 0.02

LYN (UniProt P07948)
inactive: [2] 0.048 | [3] -0.048 | [4] -0.016 | [5] -0.006 | [6] 0.058 | [7] 0.017 | [8] 0.176 | [9] 0.022 | [10] 0.143 | [11] -0.024
active: [1] 0.385

IPO9 (UniProt Q96P70)
inactive: [1] 0.059 | [2] -0.072 | [3] -0.07 | [4] 0.003 | [5] 0.022 | [6] 0.041 | [7] 0.061 | [8] 0.164 | [9] 0.048 | [10] -0.035 | [11] 0.037

MARK3 (UniProt P27448)
inactive: [1] -0.125 | [2] -0.181 | [3] -0.006 | [4] -0.113 | [5] 0.064 | [6] 0.139 | [7] 0.103 | [8] -0.02 | [9] -0.017 | [10] -0.317 | [11] -0.024

LTV1 (UniProt Q96GA3)
Sequence of UniProt Q96GA3 (Q96GA3 whole entry, looked up): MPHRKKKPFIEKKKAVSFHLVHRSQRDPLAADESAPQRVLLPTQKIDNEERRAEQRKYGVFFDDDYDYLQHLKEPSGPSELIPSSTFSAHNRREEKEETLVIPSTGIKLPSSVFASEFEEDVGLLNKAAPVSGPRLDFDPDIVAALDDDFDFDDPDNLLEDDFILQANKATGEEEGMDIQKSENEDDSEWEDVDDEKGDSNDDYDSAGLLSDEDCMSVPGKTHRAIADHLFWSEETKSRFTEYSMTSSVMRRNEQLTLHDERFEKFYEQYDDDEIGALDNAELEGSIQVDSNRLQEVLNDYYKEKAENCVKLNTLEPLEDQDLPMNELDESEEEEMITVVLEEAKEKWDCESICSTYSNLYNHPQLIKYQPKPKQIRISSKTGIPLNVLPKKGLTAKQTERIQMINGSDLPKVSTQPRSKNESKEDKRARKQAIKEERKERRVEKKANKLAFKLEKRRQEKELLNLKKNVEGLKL
inactive: [1] 0.006 | [2] 0.008 | [3] 0.003 | [4] 0.041 | [5] 0.034 | [6] -0.005 | [7] -0.038 | [8] 0.147 | [9] 0.132 | [10] -0.16 | [11] 0.09

ILKAP (UniProt Q9H0C8)
inactive: [1] 0.015 | [2] -0.052 | [3] -0.224 | [4] -0.164 | [5] 0.038 | [6] 0.06 | [7] 0.123 | [8] 0.004 | [9] -0.144 | [10] -0.003 | [11] -0.012

MAPKAPK3 (UniProt Q16644)
inactive: [1] 0.147 | [2] -0.024 | [3] -0.125 | [4] -0.052 | [5] -0.068 | [6] -0.006 | [7] -0.012 | [8] 0.18 | [9] -0.141 | [10] 0.05 | [11] 0.001

INPP5B (UniProt P32019)
inactive: [1] 0.106 | [2] -0.066 | [3] -0.003 | [4] -0.108 | [5] 0 | [6] 0.128 | [7] -0.016 | [8] 0.167 | [9] 0.118 | [10] 0.014 | [11] 0.026
